This is an account of results in PubChem BioAssay (EPA / NIEHS).

Where “and” joins values, the source holds several entries; their conditions need not be identical. Equal entries are not always repeated. Some compounds were tested as several samples or in several runs, with calls that do not always agree. Calls of active or inactive are those of the source. How the source made its calls: active means hit-call score of the fitted dose curve at least 0.9, where 1 is the maximum; inactive means score below 0.9.

Chain of Paired box protein Pax-6 (Homo sapiens) (P26367 whole entry, looked up): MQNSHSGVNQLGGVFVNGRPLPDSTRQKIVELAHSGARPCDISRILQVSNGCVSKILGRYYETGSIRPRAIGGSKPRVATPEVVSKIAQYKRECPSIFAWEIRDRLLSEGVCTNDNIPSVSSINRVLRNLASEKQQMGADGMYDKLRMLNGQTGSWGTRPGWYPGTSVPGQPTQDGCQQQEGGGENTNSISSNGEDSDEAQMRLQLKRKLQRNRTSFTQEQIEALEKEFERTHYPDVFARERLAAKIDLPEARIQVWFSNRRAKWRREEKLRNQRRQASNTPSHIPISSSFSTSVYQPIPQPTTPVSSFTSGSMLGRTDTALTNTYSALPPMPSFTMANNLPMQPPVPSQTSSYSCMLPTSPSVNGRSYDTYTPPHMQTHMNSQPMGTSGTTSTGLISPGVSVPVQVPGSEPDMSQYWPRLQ

This test has as its target Paired box protein Pax-6 (Homo sapiens) (UniProt P26367). The experiment in a line: ATG_Pax6_CIS: Attagene CIS-FACTORIAL HepG2 Assay for human Paired Box 6 (PAX6) (AID 2282956). To be noted: HepG2 CIS-FACTORIAL PAX6 reporter transcription, RNA readout; actives raise or lower the signal. Put shortly:
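Transient MRTU transfection of HepG2 → compound exposure 24 h → TriZol RNA, oligo(dT) RT → PCR, 6-FAM primer extension, HpaI cut → capillary electrophoresis; activity fitted both directions against DMSO.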
As for `CCCCOC(=O)[C@@H](C)Oc1ccc(Oc2ccc(C(F)(F)F)cn2)cc1`, the result was inactive.
On to `CCOC(=O)c1ccc(O)cc1`, for which the AC50 (commonly the concentration at which the activity in the assay is half-maximal) was 100 µM (active) and the call was inactive.
For the compound `COC(=O)c1ccccc1S(=O)(=O)NC(=O)Nc1nc(OC(F)F)cc(OC(F)F)n1`, the compound was called inactive.
`COC(=O)c1cccc(C)c1S(=O)(=O)NC(=O)Nc1nc(OCC(F)(F)F)nc(N(C)C)n1`: the compound was called inactive.
On the same count and under the same terms, under `CCC(O)=C1C(=O)CC(C(=O)O)CC1=O` (centres undefined) stands “inactive”; under `CCCCOC(=O)C(C)Oc1ccc(Oc2ccc(C(F)(F)F)cn2)cc1` (centres undefined), “inactive”.
Regarding `COC(=O)CSc1cc(N=c2sc(=O)n3n2CCCC3)c(F)cc1Cl`, the result was inactive.
Regarding `COc1nc(C)nc(NC(=O)NS(=O)(=O)c2ccccc2OCCCl)n1`, the compound was called inactive.
In the case of `N[C@@H](Cc1cc(I)c(Oc2ccc(O)c(I)c2)c(I)c1)C(=O)O`, the compound was classed as inactive.
On to `CCCCC(CC)CN1C(=O)C2C3C=CC(C3)C2C1=O` (centres undefined), for which the compound was classed as inactive.
For the compound `C[C@]12CC[C@@H]3c4ccc(O)cc4C[C@@H](CCCCCCCCCS(=O)CCCC(F)(F)C(F)(F)F)[C@H]3[C@@H]1CC[C@@H]2O` (some centres undefined), the compound was classed as inactive.
As to `CC(C)CCCCCCc1ccc(O)cc1`, the AC50 is 17.9 µM (active) and 20.8 µM (active) and 19.9 µM (active); the result was inactive.
On to `O=C(c1ccc(O)cc1O)c1ccc(O)cc1O`, for which the compound was classed as inactive.
As for `CN(C)C(=O)Nc1ccc(Cl)c(Cl)c1`, the compound was called inactive.
Same read-out and setting: the result for `COCCO` reads “inactive”.
In the case of `N#CSCSc1nc2ccccc2s1`, the AC50 is 11.1 µM (active) and the compound was called inactive.
In the case of `CCOC(=O)COc1cc(-n2ncc(C(F)(F)F)c(C)c2=O)c(F)cc1Cl`, the outcome was inactive.
In the case of `C#C[C@]1(O)CC[C@H]2[C@@H]3CCC4=CC(=O)CC[C@@H]4[C@H]3CC[C@@]21CC`, the compound was called inactive.
For `CCCN(CCC)c1c([N+](=O)[O-])cc(C(F)(F)F)c(N)c1[N+](=O)[O-]`, the outcome was inactive.
On to `COC(=O)c1ccccc1C(=O)O`, for which the result was inactive.
Take `C=CCOC(Cn1ccnc1)c1ccc(Cl)cc1Cl` (centres undefined): the AC50 is 50 µM (active).
`CSC(=O)c1cccc2nnsc12`: the call was inactive.
Turning to `CC(=O)S[C@@H]1CC2=CC(=O)CC[C@]2(C)[C@H]2CC[C@@]3(C)[C@@H](CC[C@@]34CCC(=O)O4)[C@H]12`, the outcome was inactive.
`c1ccc2[nH]c(-c3cscn3)nc2c1`: the outcome was inactive.
In the case of `C[C@]12C[C@H](O)[C@H]3[C@@H](CCC4=CC(=O)CC[C@@]43C)[C@@H]1CC[C@@H]2C(=O)CO`, the compound was called inactive.
In the case of `OB(O)O`, the result was inactive.
As to `S=C(S)NCCNC(=S)S.[Mn+2].[S-]C([S-])=NCCN=C([S-])[S-].[Zn+2]`, the AC50 is 9.92 µM (active) and 15 µM (active) and 12 µM (active); the outcome was inactive.
Consider `COC(=O)c1ccc(CNS(C)(=O)=O)cc1S(=O)(=O)NC(=O)Nc1nc(OC)cc(OC)n1`, for which the outcome was inactive.
Turning to `O=C(c1ccccc1)C1CCCCC1`, the result was inactive.
On to `COC(=O)c1c(Cl)nn(C)c1S(=O)(=O)NC(=O)Nc1nc(OC)cc(OC)n1`, for which the compound was classed as inactive.
